High-throughput results (PubChem)
The list is not random: actives were taken first. Their share in the collection is about 15%.
SARS PLP yeast = qHTS of Yeast-based Assay for SARS-CoV PLP; actives 0.19% (n = 330,000); S. cerevisiae expressing SARS-CoV PLpro, growth rescue; Potency, µM (highest dose often 32.9 µM), inactives show at the top dose activity, positive = growth rescue, most hits filed as activators; calls by dose curve; further: potency means the concentration at half of the fitted maximal effect; 0% is about no effect; nearly all actives have a fitted effect of over 55% in size
Pf growth 96h = Primary qHTS for delayed death inhibitors of the malarial parasite plastid, 96 hour incubation; P. falciparum luciferase reporter growth, 96 h; actives 6.9% (n = 320,000); Potency, µM (highest dose often 28.7 µM), inactives show top-dose activity change, negative = inhibition, usual class: inhibitors; further: potency means the concentration at half of the fitted maximal effect; on the % scale 0 is the no-effect control and ±100 the full control effect
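96 h incubation, 37 C, 5% CO2, of luciferase-reporter P. falciparum-infected RBCs (2% hematocrit, 0.05% parasitemia final) with test compounds; endpoint luminescence.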
HCMV inh = qHTS Assay for inhibitors of the human cytomegalovirus (HCMV); HFF cells, HCMV-luciferase reporter, 72 h; hits give low values; activity change, negative = inhibition, % at 57.5 µM; actives 4.5% (n = 410,000); in the data active means activity change below about -60%; inconclusive means no clear call, values can overlap the other calls; inactive means above about -39%; further: on the % scale 0 is the no-effect control and ±100 the full control effect
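Two compound doses tested in HFFs infected with HCMV-luciferase, MOI 1 PFU/cell, 72 h at 37C. Lysate luminescence read with OneGlo; data normalized against buffer-only and 10uM Salinomycin inhibitor controls.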
HCV inh = qHTS Assay for Inhibitors of Hepatitis C Virus (HCV); Potency, µM (doses to about 41.8 µM), for inactives: top-dose activity change, negative = inhibition, actives largely listed as inhibitors; Huh7.5.1 HCVcc-Cre infection, luciferase reporter, 44 h; actives 3.4% (n = 340,000); further: potency means the concentration at half of the fitted maximal effect; on the % scale 0 is the no-effect control and ±100 the full control effect
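1,000 cells/well; 4 h culture; + compound; + HCVcc-Cre (~0.5 moi); 44 h; luciferase substrate, RT 15 min; read 15 sec.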
Sm TGR block = qHTS Assay for the Inhibitors of Schistosoma Mansoni Peroxiredoxins; actives 3% (n = 360,000); purified TGR, DTNB reduction, TNB absorbance 405 nm; AID 485364, 2010; Potency, µM (titrated, usually from 114 µM), for the others: at the top dose activity change, negative = inhibition, hits mostly inhibitors; further: potency means the concentration at half of the fitted maximal effect; on the % scale 0 is the no-effect control and ±100 the full control effect; nearly all actives have a fitted effect of over 60% in size
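First, TGR (20 nM dispensed) and NADPH were mixed with compound. Second, a 15 min room-temperature incubation followed. Third, further NADPH and then DTNB were added to start the reaction. Finally, TNB absorbance was monitored kinetically.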
Pf growth 48h = Primary qHTS for delayed death inhibitors of the malarial parasite plastid, 48 hour incubation. AID 504832, 2011. actives 5.9% (n = 310,000). P. falciparum luciferase growth in erythrocytes, 48 h. Potency, µM (doses to about 28.7 µM), inactives show at the top dose activity change, negative = inhibition, most hits filed as inhibitors; further: potency means the concentration at half of the fitted maximal effect; on the % scale 0 is the no-effect control and ±100 the full control effect
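Luciferase-expressing parasites in RBCs, 2% Hct / 0.1% parasitemia final; RPMI 1640 + 0.5% Albumax; 37 C, 5% CO2, one generation; luminescence read-out, lower signal = inhibition.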
* hit, by the source's call; ? = inconclusive; / = not tested or not shown; [ ] = another dose, or the depositor's remark. Unless noted, the call rests on the fitted dose curve; in most records, active means well fitted curve in the direction sought with a large enough effect; inconclusive means small, poorly fitted or top-dose-only effect, or another doubt; inactive means no such curve, though single readings can be large; an effect the other way counts as inactive or inconclusive.

SMILES | SARS PLP yeast | Pf growth 96h | HCMV inh | HCV inh | Sm TGR block | Pf growth 48h
CN(C)C(=O)c1ccc(-c2cc3onc(-c4ccccc4)c3c(=O)n2C)cc1 | 11% | / | 9 | 3.5µM* | / | /
Cc1ccccc1Nc1c([N+](=O)[O-])cncc1[N+](=O)[O-] | -1% | 73% | -17 | 12% | ? | ?
Cc1cc(=O)[nH]c(N/N=C/c2cc(C)n(-c3ccccc3)c2C)n1 | 1% | ? | 0 | ? | 32µM* | ?
CSCCC(NS(=O)(=O)/C=C/c1ccccc1)C(=O)NCCc1ccc(S(N)(=O)=O)cc1 (configuration not stated) | -1% | -32% | 16 | 3% | 11% | ?
O=C(CCSCCC(=O)N1CCCC1)N1CCCC1 | -1% | -3% | 16 | 34% | 40µM* | 13%
C#CCNc1c2c(nc3ncnn13)CC(C)CC2 (configuration not stated) | -1% | 25% | -101* | -13% | 22µM* | 8%
COc1cc2c(cc1OC)C(C1c3cc4c(cc3CCN1C)OCO4)OC2=O (configuration not stated) | 3% | ? | 1 | 9% | 6% | 0%
CC(=O)NC(CC(=O)Nc1ccc(S(=O)(=O)N2CCCC2)cc1)c1ccccc1 (configuration not stated) | ? | ? | 14 | -4% | -28% | ?
Cc1ccc(NC(=O)c2ncn(CCCNCC(C)c3ccccc3)n2)cc1C (configuration not stated) | / | / | -22 | ? | / | /
COc1cccc(CN2CCc3ccc(NC(=O)CCc4ccc(C)cc4)cc3C2)c1O | -1% | ? | -61* | 11µM* | -25% | ?
Cc1ccccc1N=Nc1c(N)n[nH]c1N | 5% | 2.9µM* | 15 | -14% | -11% | 7%
O=C(O)c1ccccc1Nc1ccc([N+](=O)[O-])c2nonc12 | -2% | 133% | / | 4% | 35µM* | /
CC(C)(C)S(=O)(=O)N1C[C@@H]2C(=CC[C@H]3C(=O)N(c4ccccc4)C(=O)[C@@H]23)[C@@H]1CCO | / | / | -4 | -9% | / | /
OCc1ccccc1SSc1ccccc1CO | / | / | -98* | -10% | / | /
O=Cc1cc2ccccc2nc1SCCCF | -2% | 0% | 37 | -3% | -8% | ?
CC(=O)c1ccc(NC(=O)C(C)n2nc(-c3ccccc3)ccc2=O)cc1 (configuration not stated) | / | / | -8 | / | -5% | /
COc1ccc(N(C)C(=S)Oc2ccc(C(=O)Nc3ccccc3)cc2)cc1 | 6% | ? | / | / | 0% | ?
Cc1ncc(CO)c(CO)c1O | / | 28% | ? | 11% | 15% | 2%
Cc1ccccc1Cn1c(C)c(C(=O)NCCC#N)sc1=O | / | / | 0 | / | / | /
CNS(=O)(=O)c1cn(CC(=O)N2CCN(c3ccc(C)cc3C)CC2)cc1S(=O)(=O)NC | / | / | 0 | / | 3% | /
COc1ccc(C2CC(c3ccccc3OC(C)=O)=NN2C(=O)/C=C/c2ccccc2)cc1OC (configuration not stated) | 11% | ? | ? | -26% | -6% | 2.6µM*
Cc1ccc(NC2Sc3ccccc3NC2=O)cc1Cl (configuration not stated) | -3% | 81% | 70 | -16% | -2% | 35%
CCn1nc(C)c(NC(=O)CCCSc2nc(-c3ccco3)cc(C(F)(F)F)n2)c1C | -5% | 38% | -33 | 2µM* | 50µM* | ?
CC(C)OC(=O)c1ccc(NC(=O)CSc2nc3ncccc3[nH]2)cc1 | 0% | ? | -26 | 11µM* | / | -29%
CSc1ccc(CNC(=O)CCn2ccc3cc(S(=O)(=O)N4CCC(C)CC4)ccc32)cc1 | / | / | -7 | / | 4% | /
SMILES | SARS PLP yeast | Pf growth 96h | HCMV inh | HCV inh | Sm TGR block | Pf growth 48h
Cc1oc(-c2ccc(Cl)cc2)nc1CS(=O)CC(=O)NCCN1CCCC1 (configuration not stated) | 9% | ? | -10 | -24% | 2% | /
O=c1[nH]c(CN2CCN(c3ccccc3O)CC2)nc2scc(-c3ccccc3Cl)c12 | -2% | 9.3µM* | 0 | 13µM* | -2% | 5.2µM*
CCNC(=S)NNC(=O)c1cc(-c2ccc(OCC)cc2)nc2ccccc12 | -26% | 2% | 150 | -14% | 9% | ?
Cc1ccc(-n2nc(C)cc2NC(=O)COc2cc(C)cc3oc(=O)c4c(c23)CCC4)cc1 | 6% | 9.3µM* | 7 | 7.1µM* | 4% | ?
OCCNCCc1c[nH]c2ccc(OCc3ccccc3)cc12 | -3% | ? | -60* | -23% | ? | ?
COc1ccc(C(=O)CN2CCOCC2)cc1F | -5% | 0.66µM* | 7 | 23% | -17% | 34%
O=C(CSc1ccc(-c2ccco2)nn1)N1CCCC1 | -1% | -12% | 9 | -1% | 18µM* | 13%
C[C@H]1c2cccc(O)c2C(O)=C2C(=O)[C@]3(O)C(O)=C(C(N)=O)C(=O)[C@@H](N(C)C)C3[C@@H](O)C21 (some centres not stated) | / | 0.41µM* | -18 | 17% | -15% | 3.7µM*
O[C@@H]1CN(CC2CCCCC2)[C@@H](c2ccccc2)C[C@H]1n1cc(C2CC2)nn1 | / | / | -21 | / | / | /
COc1cc(C(=O)Nc2cc(-c3ccccc3)[nH]n2)cc(OC)c1OC | -2% | 4% | 21 | -8% | -9% | 12µM*
